Results taken from PubChem BioAssay (NCI).
Compounds without any hit were thinned out: in the full panel of roughly 83,000, 20% have a hit.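 For each line, cells grew in 96-well plates with the test compound present at a single concentration for 48 hours.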 Unmarked numbers belong to inactive results. The source made the active and inactive calls. Rule for the calls: active = growth percent below 10; inactive = the rest.

How the values were obtained:
Assay in all cases: NCI-60 one-dose screen, 48 h (100 = growth as untreated, 0 = no growth, -100 = all killed)
Details in all cases: 10 µM unless noted
NCI-H23 lung = tested on: NCI-H23 lung
NCI-H226 lung = tested on: NCI-H226 lung
NCI-H322M lung = tested on: NCI-H322M lung
HOP-62 NSCLC = tested on: HOP-62 NSCLC
NCI-H460 lung = tested on: NCI-H460 lung
HOP-92 NSCLC = tested on: HOP-92 NSCLC
NCI-H522 lung = tested on: NCI-H522 lung
A549/ATCC NSCLC = tested on: A549/ATCC NSCLC
786-0 renal = tested on: 786-0 renal
COLO 205 colon = tested on: COLO 205 colon
DU-145 prostate = tested on: DU-145 prostate
K-562 leukemia = tested on: K-562 leukemia
MALME-3M melanoma = tested on: MALME-3M melanoma
MDA-MB-231 breast = tested on: MDA-MB-231 breast
RXF 393 renal = tested on: RXF 393 renal
SF-268 CNS = tested on: SF-268 CNS
SF-295 CNS = tested on: SF-295 CNS
SF-539 CNS = tested on: SF-539 CNS
UACC-257 melanoma = tested on: UACC-257 melanoma
M14 melanoma = tested on: M14 melanoma

SMILES	growth (NCI-H23 lung)	growth (NCI-H226 lung) [%]	growth (NCI-H322M lung) [%]	growth (HOP-62 NSCLC) [%]	growth (NCI-H460 lung)	growth (HOP-92 NSCLC)	growth (NCI-H522 lung)	growth (A549/ATCC NSCLC)	growth (786-0 renal)	growth (COLO 205 colon)	growth (DU-145 prostate)	growth (K-562 leukemia)	growth (MALME-3M melanoma)	growth (MDA-MB-231 breast)	growth (RXF 393 renal) [%]	growth (SF-268 CNS) [%]	growth (SF-295 CNS)	growth (SF-539 CNS)	growth (UACC-257 melanoma)	growth (M14 melanoma)
COc1ccc(C(=O)/C=C/c2ccc(OCc3ccccc3)c(OC)c2)cc1OC	59.8%	75.8	43.2	31.4	47%	11.5%	28.9%	13.6%	87.9%	74.6%	36.7%	20.7%	56.4%	55.3%	75.1	43.8	57.1%	83.3%	63.2%	83.1%
Cc1ccc(C(=O)Nc2ccccc2C(=O)N/N=C(\c2ccccc2)c2ccccn2)cc1	32.6%	30.3	33.4	14.5	5.43% (active)	52.7%	24.1%	17.2%	-17.1% (active)	14.1%	22.7%	19.9%	37.9%	34.4%	40.4	20.2	23%	8.97% (active)	8.34% (active)	-38.9% (active)
CC(O)(CO)c1ccccc1 (stereo not given)	96%	99.6	102	96.9	105%	94.2%	105%	99.2%	99%	103%	105%	120%	95.3%	97.7%	109	101	98.6%	92.4%	93.9%	94.6%
COc1cc(C(=O)c2cnc(-c3ccc4cc[nH]c4c3)[nH]2)cc(OC)c1OC	22.9%	26.2	36.3	12.7	-9.07% (active)	-2.58% (active)	-17.4% (active)	8.91% (active)	-8.83% (active)	-55.3% (active)	-1.47% (active)	8.98% (active)	48.9%	-48% (active)	34.4	10	5.4% (active)	-5.7% (active)	62.3%	4.97% (active)
COc1cccc(C(Cc2ccccc2)Nc2ccccc2)c1OC (stereo not given)	92.1%	91.3	101	92.6	101%	77.5%	65.6%	81.4%	95.5%	105%	109%	90.4%	98.9%	97.4%	109	101	99.6%	104%	91%	97.2%
C=C(C)[C@@H]1CC[C@]2(C(=O)O)CC[C@]3(C)[C@H](CC[C@@H]4[C@@]5(C)C[C@@H](CC#Cc6ccc(Br)cc6)C(=O)C(C)(C)[C@@H]5CC[C@]43C)[C@@H]12	31.2%	17.3	65.7	52.3	42.3%	65.8%	17.3%	33.1%	63.1%	69.1%	40%	42.8%	-19.9% (active)	0.351% (active)	52.6	72.1	58.9%	61.1%	52.7%	5.57% (active)
CCCCN(CCCC)CCc1c(C)cc(C)c(CCN(CCCC)CCCC)c1O	4.18% (active)	26.8	35.5	62.4	7.59% (active)	-11.3% (active)	-6.82% (active)	41.5%	41.1%	20%	52.9%	21.2%	-15.9% (active)	48.3%	40.1	49.5	31.3%	67.6%	7.47% (active)	38.8%
CC(C)C1C2=C(NCCN1C(=O)Cc1ccccc1)C(C)(C)N(Cc1ccccc1)C2=O (stereo not given)	97.4%	104	99.2	91.9	104%	93.6%	93.6%	100%	97.3%	100%	104%	96.5%	98.3%	98.2%	98.3	102	99.5%	107%	96.7%	103%
